# Lassa entry inh = qHTS for Inhibitors of binding or entry into cells for Lassa Virus | Lassa virus pseudotype entry inhibition, cell reporter | Potency, µM (doses to about 37.9 µM), inactives show top-dose activity change, negative = inhibition, most hits filed as inhibitors | 1.2% of 300,000 active | AID 540256, 2011; calls by dose curve; tested in HEK293 cells; also: potency is read from the fitted curve at half-maximal effect; % is scaled to controls: 0 for no effect and ±100 for the full control effect; nearly all actives have a fitted effect of over 50% in size
# MARV entry inh = qHTS for inhibitors of binding or entry into cells for Marburg Virus | Marburg virus pseudotyped entry inhibition, cell reporter | Potency, µM (highest dose often 37.8 µM), for the others: at the highest dose activity change, negative = inhibition, hits mostly inhibitors | 1.8% of 300,000 active; calls by dose curve; tested in HEK293 cells; also: potency is read from the fitted curve at half-maximal effect; % is scaled to controls: 0 for no effect and ±100 for the full control effect
# VACV Venus inh = qHTS for Stage-Specific Inhibitors of Vaccinia Orthopoxvirus: Venus Reporter Primary qHTS; Vaccinia virus Venus reporter expression, fluorescence; Potency, µM (doses to about 36.5 µM), for inactives: top-dose activity change, negative = inhibition, most hits filed as inhibitors; 0.46% of 330,000 active; AID 720580, 2013; calls by dose curve; tested in A549 cells; also: potency is read from the fitted curve at half-maximal effect; % is scaled to controls: 0 for no effect and ±100 for the full control effect; nearly all actives have a fitted effect of over 30% in size
# Vaccinia mCherry = qHTS for Stage-Specific Inhibitors of Vaccinia Orthopoxvirus: mCherry Reporter Primary qHTS; 0.63% of 310,000 active; Vaccinia virus mCherry reporter infection, fluorescence; Potency, µM (titrated, usually from 36.5 µM), inactives show at the highest dose activity change, negative = inhibition, actives largely listed as inhibitors; calls by dose curve; tested in A549 cells; also: potency is read from the fitted curve at half-maximal effect; % is scaled to controls: 0 for no effect and ±100 for the full control effect; nearly all actives have a fitted effect of over 35% in size
# Shiga inhibitor = A qHTS for Small Molecule Inhibitors of Shiga Toxin; Vero cells, Shiga toxin protein synthesis inhibition reporter; inhibition, % at 38.7 µM; 9.2% of 290,000 active; in the data active = inhibition mostly above about 28%, no sharp cut-off; inactive = mostly below about 43%; also: 0% is about no effect
# Cycloheximide cs = Cycloheximide Counterscreen for Small Molecule Inhibitors of Shiga Toxin | cell reporter, cycloheximide protein synthesis inhibition counterscreen | 12% of 300,000 active | max response, %; in the data active = max response mostly above about 13%, no sharp cut-off; inactive = mostly below about 14%; also: read at 38.3 µM for the half of the compounds with a filed dose; 0% is about no effect
# Active calls of the source: *; i = inactive; ? = inconclusive; . = no result given; [ ] = dose if it differs, or a comment. The sample as a whole holds a higher share of hits than the screen did.
SMILES,Lassa entry inh,MARV entry inh,VACV Venus inh,Vaccinia mCherry,Shiga inhibitor,Cycloheximide cs
COc1cc(OC)cc(C(=O)N2CCCC(n3cc(C(=O)NCC(C)C)nn3)C2)c1 (configuration not stated),.,.,-4%,-10%,.,.
O=C(/C=C/c1ccccc1Cl)NCCc1ccccc1,-25%,?,.,.,77*,50*
COC(=O)[C@H](CO)N1C(=O)[C@@H]2[C@@H](C1=O)[C@H]1C=C[C@@H]2C1,4%[46.1 µM],.,.,.,.,.
N=C1S/C(=C\c2ccc(-c3cccc(Cl)c3)o2)C(=O)N1c1nccs1,?,3.2µM*,-9%,-1%,10,9
N#Cc1nc(-c2cccs2)oc1NCc1ccco1,12%,14%,-11%,-9%,28,18*
O=C(c1ccc(NS(=O)(=O)c2ccc(F)cc2)cc1)N1CCC1,1%,0%,-8%,-14%,.,.
COc1cccc(NC(=O)C(=O)N2CCOCC2)c1,3%,7%,-2%,.,50*,41*
Cc1noc(NS(=O)(=O)c2ccc(N/C=C\C(=O)c3cccs3)cc2)c1C,2%,5%,.,.,94*,43*
Cc1cc(C(=O)NNC(=S)Nc2ccccc2)nn1C,?,0%[46.1 µM],-21%,-17%,61*,14
CC(C)c1ccccc1NC(=O)c1ccc2ncsc2c1,.,-15%[46.1 µM],2%,-5%,39*,30*
Cc1nc(-c2ccc(O)c(O)c2)cs1,-6%,-8%,-7%,i,-8,-1
Cc1ccc(-n2ncc(C(=O)NCc3ccc4c(c3)OCO4)c2C2CCN(C(=O)OC(C)(C)C)CC2)cc1C,?,.,-17%,-16%,.,.
COc1ccc(CC(=O)N(Cc2nc(-c3ccc(C)cc3)no2)C(C)C)cc1,1%[46.1 µM],-29%[46.1 µM],-4%,-4%,.,.
Cc1ccc(C(=O)Nc2ccc3c(c2)CCC3)cc1S(=O)(=O)N1CCOCC1,13%[46.1 µM],?,-21%,i,98*,34*
Fc1ccc(Nc2nc(NCc3cccs3)nc3ccsc23)cc1,.,.,-23%,-7%,.,.
COc1ccc(Br)cc1-c1nc2c(c(=O)[nH]c(=O)n2Cc2ccccc2)n1C,?,-15%[46.1 µM],-4%,-22%,-4,-6
O=C(c1ccccc1)c1ccc(N2CCOCC2)cc1,?,?,-17%,-5%,.,.
O=C(/C=C/c1cccs1)c1ccc(Br)cc1,27%,2%,-6%,.,31,40*
Fc1ccccc1CNc1nc(-c2cccnc2)nc2ccccc12,?,?,0%,-5%,-7,-9
O=C(Nc1nc2ccccc2[nH]1)C1CCCO1 (configuration not stated),9%,6%,-6%,-3%,41,23*
O=S(=O)(NCCc1cn(S(=O)(=O)c2ccccc2)c2ccccc12)c1ccccc1,.,.,.,.,-2,-4
Cc1cc(=O)[nH]c(SCC(=O)c2ccc(F)c(C)c2)n1,?,?,2%,-14%,26,14*
CN(C)c1ccc(/C=C/c2ccnc3ccccc23)cc1Cl,.,.,-18%,-4%,.,.
O=C(NCCc1c[nH]c2ccccc12)c1cnc2sccn2c1=O,.,.,-13%,-8%,84*,34*
CSCc1ccc(C(=O)NCCSc2ccc(Br)cc2)cc1,18%,?,-17%,-15%,103*,55*
SMILES,Lassa entry inh,MARV entry inh,VACV Venus inh,Vaccinia mCherry,Shiga inhibitor,Cycloheximide cs
O=C(NCCN1Cc2ccccc2C1=O)c1cccs1,?,?,-13%,i,47*,21*
CCCCN(C(=O)C1CCCO1)c1c(N)n(CC(C)C)c(=O)[nH]c1=O (configuration not stated),-15%,-12%,-6%,-11%,.,.
COCCCN1C(=O)c2ccc(C(=O)NCc3ccco3)cc2C1=O,4%,11%,-13%,.,45,29*
c1ccc2c(c1)OCCOCCOc1ccccc1OCCOCCO2,-2%,?,-10%,i,8,0
CCNC(=O)NC(=O)C(C)Oc1ccc(Br)cc1Br (configuration not stated),1%,?,-15%,-10%,98*,64*
Cc1cccc(NC(=O)c2cc(Cl)nc3ccccc23)n1,1%,?,-1%,0%,-4,9
O=C(Nc1cccc(-c2csc(Nc3ccccc3)n2)c1)c1cc([N+](=O)[O-])cc(C(F)(F)F)c1,.,.,-26%,-2%,27*,18*
CCN1CCN(c2ccc(S(=O)(=O)N3CCCCC3)cc2NC(=O)c2ccc([N+](=O)[O-])s2)CC1,?,?,10µM*,8.9µM*,.,.
COc1ccc(C(=O)Nc2ccc3c(c2)OCCO3)cc1Br,.,.,.,.,34*,19*
O=C(NNc1ccc(F)cc1F)c1cccs1,.,.,-13%,-9%,.,.
O=C(O)/C(=C\C(=O)c1ccccc1)Nc1ccccc1,.,.,.,.,83*,51*
Cc1ccccc1CNC(=O)c1ccc2ccccc2n1,?,-10%[46.1 µM],3%,-9%,2,-3
CCC(CC)C(=O)N1CCCC(c2nc(-c3cccs3)no2)C1 (configuration not stated),-15%,-18%[46.1 µM],-5%,-12%,61*,17
Cc1ccc(C2=NN(C(=O)CCl)C(c3cccs3)C2)o1 (configuration not stated),?,?,-11%,-28%,6,23*
N#Cc1cccc(NCC(=O)Nc2ccc3c(c2)OCCO3)c1,?,?,-9%,-3%,63*,27*
COc1cccc(CNS(=O)(=O)c2c(C)[nH]c(C)c2C(=O)N2CCCC2)c1,.,.,0%[7.34 µM],-4%[7.34 µM],9,1
CCOC(=O)N1CCN(c2ccc(C(F)(F)F)cn2)CC1,?,12%,-15%,-13%,28,20*
COC(=O)C1=C(C)N(Cc2ccccc2)C(=S)NC1CCc1ccccc1 (configuration not stated),.,38%[14.2 µM],.,.,.,.
CN(c1ccccc1)S(=O)(=O)c1cccc(NC(=O)CSc2nnc(N)s2)c1,?,18µM*,-19%,?,-9,1
O=C(CN(Cc1ccc(Br)cc1)S(=O)(=O)c1ccccc1)NCC1CCCO1 (configuration not stated),5%,?,-23%,-19%,-16,-2
Cc1ccc(C2=NO[C@@](CC(=O)O)(C(=O)Nc3ccc4c(c3)OCCO4)C2)cc1,26%[46.1 µM],?,-6%,-3%,117*,129*
Cc1ccc(-n2c(-c3cnccn3)n[nH]c2=S)c(Br)c1,8%[46.1 µM],?,-5%,-12%,-4,8
CC(C)(C)n1nnnc1C(c1ccccc1)N1CCN(C(=O)C2CCCO2)CC1 (configuration not stated),.,.,-4%,8%,.,.
COc1ccc(/C=N/Nc2nonc2N)cc1,0%,9%,-7%,-17%,67,23*
Clc1ccc(-c2nnc(CSc3nnc(-c4cccs4)o3)o2)cc1,16%,6%[46.1 µM],-13%,.,36,23
Oc1oc(-c2ccco2)nc1C=Nc1ccccc1,4%,7%,-17%,6%,99*,19*
COC(CNC(=O)c1ccc2nc3ccccc3c(=O)n2c1)OC,-1%[46.1 µM],13%[46.1 µM],-4%,-8%,4,10

# Source: PubChem (National Center for Advancing Translational Sciences (NCATS))
